Experimental data taken from PubChem BioAssay (NCATS).
Results filed as inconclusive are left out. A call without a number means that no potency is given here. Values without a mark were called inactive. Activity calls are given as the source filed them. Calls follow the shape of the dose curve; as a rule, active = well fitted curve in the direction sought with a large enough effect; inconclusive = small, poorly fitted or top-dose-only effect, or another doubt; inactive = no such curve, though single readings can be large; an effect the other way counts as inactive or inconclusive.

Tests used:
[1] = molecular target: Rap guanine nucleotide exchange factor 3 (Homo sapiens) (UniProt O95398); assay: Confirmatory qHTS for antagonist of cAMP-regulated guanine nucleotide exchange factor 3 (EPAC1) (AID 1645880); also: nearly all actives have a fitted effect of over 55% in size; also: potency is read from the fitted curve at half-maximal effect
Rap guanine nucleotide exchange factor 3 (Homo sapiens), sequence (O95398 whole entry, looked up): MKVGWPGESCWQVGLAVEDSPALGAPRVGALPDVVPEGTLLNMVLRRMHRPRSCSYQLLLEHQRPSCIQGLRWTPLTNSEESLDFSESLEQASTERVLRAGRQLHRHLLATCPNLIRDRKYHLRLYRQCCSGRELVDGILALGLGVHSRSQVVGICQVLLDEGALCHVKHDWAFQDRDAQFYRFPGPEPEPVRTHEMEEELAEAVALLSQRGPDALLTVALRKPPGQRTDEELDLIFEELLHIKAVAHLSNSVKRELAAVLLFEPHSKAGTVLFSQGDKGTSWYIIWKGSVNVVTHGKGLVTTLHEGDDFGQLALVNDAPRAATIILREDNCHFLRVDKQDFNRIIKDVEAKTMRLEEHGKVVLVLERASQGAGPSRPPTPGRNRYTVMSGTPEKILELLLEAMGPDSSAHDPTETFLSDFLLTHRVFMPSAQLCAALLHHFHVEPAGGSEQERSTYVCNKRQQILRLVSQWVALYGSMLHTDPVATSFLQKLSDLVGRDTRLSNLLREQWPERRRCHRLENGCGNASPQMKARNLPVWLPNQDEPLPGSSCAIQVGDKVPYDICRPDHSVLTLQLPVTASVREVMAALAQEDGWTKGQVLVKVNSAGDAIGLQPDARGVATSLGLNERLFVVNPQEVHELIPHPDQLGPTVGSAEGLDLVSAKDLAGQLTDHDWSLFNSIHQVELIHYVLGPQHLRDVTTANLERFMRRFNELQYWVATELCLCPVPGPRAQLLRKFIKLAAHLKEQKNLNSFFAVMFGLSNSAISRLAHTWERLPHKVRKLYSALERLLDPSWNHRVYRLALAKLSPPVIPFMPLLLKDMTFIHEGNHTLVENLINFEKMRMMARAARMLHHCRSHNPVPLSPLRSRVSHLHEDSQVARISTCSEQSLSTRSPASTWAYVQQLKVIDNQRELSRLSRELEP
Procedure, shortened: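 Released BODIPY-GDP fluoresces less than Rap1-bound BODIPY-GDP; the signal is followed at 480/540 nm at 5-min intervals over 30 min, after 5 min at room temperature. Reactions contain 100 nM EPAC1, 250 nM RAP1B-BODIPY-GDP and 50 uM GDP; results are normalized to ATA and DMSO.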

[2] = molecular target: Rap guanine nucleotide exchange factor 3 (Homo sapiens) (UniProt O95398); assay: Confirmatory qHTS for agonist of cAMP-regulated guanine nucleotide exchange factor 3 (EPAC1) (AID 1645881); also: nearly all actives have a fitted effect of over 75% in size; also: potency is read from the fitted curve at half-maximal effect;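 as to activation: EPAC1 catalysed release of BODIPY-GDP from Rap1B seen as fluorescence loss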
[3] = molecular target: Rap guanine nucleotide exchange factor 4 (Homo sapiens) (UniProt Q8WZA2); assay: Confirmatory qHTS for agonist of cAMP-regulated guanine nucleotide exchange factor 4 (EPAC2) (AID 1645884);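 also: nucleotide exchange releases bodipy-GDP from Rap1 and this lowers its fluorescence; nearly all actives have a fitted effect of over 65% in size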; also: potency is read from the fitted curve at half-maximal effect
Rap guanine nucleotide exchange factor 4 (Homo sapiens), sequence (Q8WZA2 whole entry, looked up): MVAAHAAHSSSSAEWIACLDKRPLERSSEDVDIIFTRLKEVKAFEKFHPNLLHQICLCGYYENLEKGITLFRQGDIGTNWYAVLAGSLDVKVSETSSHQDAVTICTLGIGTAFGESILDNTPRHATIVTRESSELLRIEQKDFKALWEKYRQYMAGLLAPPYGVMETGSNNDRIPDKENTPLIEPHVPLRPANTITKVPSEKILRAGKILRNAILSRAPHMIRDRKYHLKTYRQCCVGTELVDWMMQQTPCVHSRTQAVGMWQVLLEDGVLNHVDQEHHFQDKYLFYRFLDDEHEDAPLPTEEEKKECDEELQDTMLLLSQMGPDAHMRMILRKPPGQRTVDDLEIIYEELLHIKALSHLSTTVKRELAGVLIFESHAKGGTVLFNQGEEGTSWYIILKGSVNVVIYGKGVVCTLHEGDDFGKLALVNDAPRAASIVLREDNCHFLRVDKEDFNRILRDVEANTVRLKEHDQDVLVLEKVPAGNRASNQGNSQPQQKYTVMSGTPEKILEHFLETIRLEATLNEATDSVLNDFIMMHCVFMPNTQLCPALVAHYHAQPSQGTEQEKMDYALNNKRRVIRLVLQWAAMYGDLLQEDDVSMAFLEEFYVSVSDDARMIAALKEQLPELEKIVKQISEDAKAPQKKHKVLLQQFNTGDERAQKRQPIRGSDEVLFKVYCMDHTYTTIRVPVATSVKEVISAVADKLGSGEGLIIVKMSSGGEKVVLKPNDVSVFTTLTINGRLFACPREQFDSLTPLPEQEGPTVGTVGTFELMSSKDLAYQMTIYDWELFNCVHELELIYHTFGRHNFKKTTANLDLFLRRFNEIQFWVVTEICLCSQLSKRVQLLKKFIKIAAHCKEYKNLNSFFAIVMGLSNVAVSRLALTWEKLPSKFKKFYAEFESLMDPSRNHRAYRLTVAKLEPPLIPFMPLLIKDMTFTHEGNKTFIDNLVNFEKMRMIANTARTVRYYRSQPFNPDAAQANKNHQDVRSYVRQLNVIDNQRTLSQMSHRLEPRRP

[4] = molecular target: Rap guanine nucleotide exchange factor 4 (Homo sapiens) (UniProt Q8WZA2); assay: Confirmatory qHTS for antagonist of cAMP-regulated guanine nucleotide exchange factor 4 (EPAC2) (AID 1645885); also: nearly all actives have a fitted effect of over 25% in size; also: potency is read from the fitted curve at half-maximal effect
[5] = molecular target: Rap guanine nucleotide exchange factor 3 (Homo sapiens) (UniProt O95398); assay: Counterscreen qHTS for antagonist of cAMP-regulated guanine nucleotide exchange factor 3 (EPAC1) (AID 1645888)
Procedure, shortened: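 Rap1B-BODIPY-GDP 250 nM + GDP 50 uM; cpds 7-pt, final 9.74 nM–152 uM (activator mode) or from 7.32 nM upwards (inhibitor mode); RT; FI 480/540 nm at 5 and 30 min, then ± cAMP, reread.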

Row | Structure (SMILES) | Potency [1] | Potency [2] | activation [3] | Potency [4] | activity change, negative = inhibition [5] | Potency [3] | Potency [5] | outcome [4]
1 | Oc1ccc(-c2c(-c3ccsc3)sc3ccccc23)cc1 | inactive | inactive | 2.53% [at 17.1 µM, percent relative to cAMP agonist control] | inactive | -8.26% [at 30.8 µM] | – | – | –
2 | Cc1ccc(NC(=O)c2c(NC(=O)C(F)(F)F)sc3c2CCCCC3)cc1 | 84.9 µM (active) | inactive | – | inactive | – | inactive | inactive | –
3 | CC[n+]1c(/C=C/C=C/N(C(C)=O)c2ccccc2)sc2cc(OC)ccc21 | inactive | 100 µM (active) | – | inactive | – | 112 µM (active) | inactive | –
4 | CCc1cccc(C)c1Nc1c(-c2cccs2)nc2ncccn12 | inactive | inactive | – | inactive | – | inactive | inactive | –
5 | CCCCCn1c(C)c2c(OCC)cccc(=O)c2c1C | inactive | inactive | 7.02% [at 17.1 µM, percent relative to cAMP agonist control] | inactive | 23.1% [at 30.8 µM] | – | – | –
6 | COc1ccc(OCc2nc3ccccc3n2Cc2ccccc2Cl)cc1 | inactive | inactive | – | inactive | – | inactive | inactive | –
7 | CCOc1ccc(NCc2nc3ccccc3n2CCOc2ccccc2)cc1 | inactive | inactive | 16.9% [at 17.1 µM, percent relative to cAMP agonist control] | inactive | 4.92% [at 30.8 µM] | – | – | –
8 | Cc1cccc(C)c1Nc1c(-c2ccccc2F)nc2cccc(C)n12 | 75.7 µM (active) | inactive | – | inactive | – | inactive | inactive | –
9 | Cc1cccc(NCC(=O)N/N=C\c2ccc[nH]2)c1 | inactive | inactive | – | inactive | – | inactive | inactive | –
10 | COc1ccc(N(Cc2cccs2)C(=O)c2ccco2)cc1 | inactive | inactive | – | – | – | inactive | inactive | inactive [at 12.7 µM]
11 | COCCN(CCOC)Cc1cc(=O)oc2cc(C)c(C)cc12 | inactive | inactive | 2.1% [at 17.1 µM, percent relative to cAMP agonist control] | inactive | -13% [at 30.8 µM] | – | – | –
12 | COC1=NC(=C(c2ccccc2)c2ccccc2)OC1=O | 19 µM (active) | inactive | – | 47.8 µM (active) | – | inactive | inactive | –
13 | CS(=O)(=O)c1cccc(C(=O)OCC(=O)c2ccc3c(c2)OCCO3)c1 | inactive | inactive | 8.5% [at 17.1 µM, percent relative to cAMP agonist control] | inactive | -4.85% [at 30.8 µM] | – | – | –
14 | O=C(/C=C/c1ccco1)Nc1ccc(Cl)c(-c2nc3cc(Cl)ccc3o2)c1 | 75.7 µM (active) | inactive | – | inactive | – | inactive | inactive | –
15 | COc1cc2c(cc1OC)C(c1ccccc1)N(C(=O)c1ccco1)CC2 (stereo not given) | inactive | inactive | – | inactive | – | inactive | inactive | –
16 | CCCCCNC(=O)C(c1cc2ccccc2o1)n1c(=O)c(-c2ccco2)nc2ccccc21 (stereo not given) | 16.9 µM (active) | inactive | – | 10.7 µM (active) | – | inactive | inactive | –
17 | COc1cccc(Cn2c(=O)cc(C)c3c(C)nn(C)c32)c1 | inactive | inactive | – | inactive | – | inactive | inactive | –
18 | COc1ccc(-n2ccn(Cc3ccccc3Cl)c(=O)c2=O)cc1OC | inactive | inactive | – | inactive | – | inactive | inactive | –
19 | CCOc1cc(/C=C2\SC(=S)N(NS(=O)(=O)c3ccccc3)C2=O)ccc1O | 33.8 µM (active) | inactive | – | 42.6 µM (active) | – | inactive | inactive | –
20 | CCOC(=O)CSc1ccc2nnc(-c3ccccc3)n2n1 | inactive | inactive | 7.87% [at 17.1 µM, percent relative to cAMP agonist control] | inactive | -6.6% [at 30.8 µM] | – | – | –
21 | COC(=O)c1c(SC)nc2ccccc2c1OCc1ccc(Br)cc1 | inactive | inactive | – | inactive | – | inactive | inactive | –
